Laboratory results published in PubChem BioAssay (NCI).
Compounds without any hit were thinned out: in the full panel of roughly 83,000, 20% have a hit.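 Compound tested at a single concentration for 48 hours in 96-well plates; a percent growth value below 10 was scored as active.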 Unmarked numbers belong to inactive results. The source made the active and inactive calls.

system: ACHN renal; assay: NCI-60 one-dose screen, 48 h (100 = growth as untreated, 0 = no growth, -100 = all killed); conditions: 10 µM unless noted

Row | SMILES | growth
1 | O=C(NCc1ccc(Cn2c(=O)sn(-c3ccccc3)c2=O)cc1)OCc1ccc2c(Br)cc(Br)c(O)c2n1 | -100% (active)
2 | N#CCCc1c[nH]c2ccccc12 | 97%
3 | C=CCCCCCCCCC(=O)OC(C)C | 107%
4 | COc1cc2c(cc1OCCCCCOc1ccc(-n3c(C)nc4ccccc4c3=O)cc1)N=C[C@@H]1CCCN1C2=O | 9.23% (active)
5 | Cc1cccc(/C=C2\N=C(c3ccccc3)N(c3ccc(S(N)(=O)=O)cc3)C2=O)c1 | 86.5%
6 | Clc1ccc(/C=N/Nc2nc3ccccc3s2)c(Cl)c1 | 82.8%
7 | CCOC(=O)COc1c(C)cc(SSc2cc(C)c(OCC(=O)OCC)c(C)c2)cc1C | 107%
8 | Nc1nc(Nc2ccccc2)c2ncn(Cc3cc4c(cc3Br)OCO4)c2n1 | 16.9%
9 | CCOC(=O)c1c[nH]n2c(=S)ncnc12 | 99.7%
10 | CC1(C)CC[C@]2(C(N)=O)CC[C@]3(C)C(=CC[C@@H]4[C@@]5(C)C/C(=C/c6cccnc6)C(=O)C(C)(C)[C@@H]5CC[C@]43C)[C@@H]2C1 | -61.1% [100 µM] (active)
11 | O=[N+]([O-])c1cc(CCl)ccc1OCCBr | 107%
12 | O=C1COCCN1c1ccc(Nc2nc(Cl)nc(N3CCOCC3)n2)cc1 | 98.5%
13 | O=C(OCc1ccc2c(Cl)cc(Cl)c(O)c2n1)N1CCNCC1 | 14%
14 | Cc1ccc(S(=O)(=O)NCCCNc2nccc(-c3c(-c4cccc(F)c4)nc4occn34)n2)cc1 | 80.9%
15 | COc1cc(Cl)cc(-c2nn(C(=O)NS(=O)(=O)c3ccccc3)cc2-c2ccncc2)c1 | 80%
16 | Cn1cc(-c2noc(-c3cn(C)c4ncccc34)n2)c2cc(Cl)ccc21 | 89.3%
17 | CC(C)CSc1ncnc2nc[nH]c12 | 90.3%
18 | Cc1cnc([C@]23CC[C@@H](C)[C@H](C)[C@H]2C2=CC[C@@H]4[C@@]5(C)Cc6c([nH]c7ccccc67)C(C)(C)[C@@H]5CC[C@@]4(C)[C@]2(C)CC3)o1 | 42.7% [100 µM]
19 | CC1(C)CC[C@]2(C(=O)O)CC[C@]3(C)C(=CC[C@@H]4[C@@]5(C)C/C(=C/c6ccco6)C(=O)C(C)(C)[C@@H]5CC[C@]43C)[C@@H]2C1 | -71.8% [100 µM] (active)
